Screens: PubChem BioAssay, National Center for Advancing Translational Sciences (NCATS)
PNC assembly inh = perinucleolar compartment assembly inhibition | PC3M PTB-GFP, PNC prevalence imaging, 16 h; stronger effect = lower value | activity change (PNC), negative = inhibition, % at 10 µM | 140,000 compounds, 3.1% hits;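 active = readout at or below -70, meaning at least 70% loss of cells showing the perinucleolar compartment, a nuclear body marking cancer cells; inconclusive = readout between -30 and a set limit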;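 note: plate controls were DMSO wells for no effect and camptothecin positive control wells for full effect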
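Read-out is percentage of cells bearing a perinucleolar compartment, from automated 20x imaging of fixed, Hoechst-stained PC3M PTB-GFP cells. Cells were seeded 4 h, then exposed 16 h to compound (23 nl of library stock) in duplicate plates.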
ALOX12 inhib = blocks human 12-lipoxygenase activity; P18054; purified 12-hLO, xylenol orange hydroperoxide absorbance; AID 1452; 150,000 compounds, 0.12% hits; Potency, µM (doses to about 57.1 µM), inactives show at the highest dose activity change, negative = inhibition, hits mostly inhibitors; note: potency is the fitted concentration of half-maximal effect; nearly all actives have a fitted effect of over 55% in size
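Hydroperoxide formation by human 12-lipoxygenase from 40 uM arachidonic acid was followed colorimetrically via ferric-xylenol orange complex, using the 573/405 nm absorbance ratio. Enzyme concentration was 150 nM, with 30 min reaction at room temperature.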
IMPase inh = membrane-permeable compound that blocks inositol monophosphatase. 120,000 tested, under 10 active. CHO-M1 cells, IP1 accumulation, HTRF TR-FRET ratio. P97697. inhibition (IP1 accumulation), % at 46.1 µM; active = well fitted curve in the direction sought with a large enough effect in the signal ratio, not every such curve was filed as active; inconclusive = small, poorly fitted or top-dose-only effect, or a change in a side signal; inactive = no such curve, though single readings can be large or run the other way; the % refers to the signal ratio;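 note: cells stimulated with carbachol in lithium chloride buffer; plate controls were DMSO basal wells for no effect and reference inhibitor wells for full effect; higher means more IMPase inhibition seen as more IP1 and lower FRET ratio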
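The IP-One HTRF competitive assay in carbachol-stimulated CHO-M1 cells quantifies cellular IP1. Compounds spanned up to 46 uM final, and activity is expressed as AC50 from concentration-response fits of the ratio and donor data.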
15-hLO-2 inh = blocks human 15-lipoxygenase 2 activity. purified 15hLO-2, xylenol orange hydroperoxide absorbance. Potency, µM (highest dose often 57.1 µM), without a hit: at the top dose activity change, negative = inhibition, most hits filed as inhibitors. 110,000 compounds, 0.56% hits; note: potency is the fitted concentration of half-maximal effect; nearly all actives have a fitted effect of over 60% in size
Target sequence (O15296 whole entry, looked up): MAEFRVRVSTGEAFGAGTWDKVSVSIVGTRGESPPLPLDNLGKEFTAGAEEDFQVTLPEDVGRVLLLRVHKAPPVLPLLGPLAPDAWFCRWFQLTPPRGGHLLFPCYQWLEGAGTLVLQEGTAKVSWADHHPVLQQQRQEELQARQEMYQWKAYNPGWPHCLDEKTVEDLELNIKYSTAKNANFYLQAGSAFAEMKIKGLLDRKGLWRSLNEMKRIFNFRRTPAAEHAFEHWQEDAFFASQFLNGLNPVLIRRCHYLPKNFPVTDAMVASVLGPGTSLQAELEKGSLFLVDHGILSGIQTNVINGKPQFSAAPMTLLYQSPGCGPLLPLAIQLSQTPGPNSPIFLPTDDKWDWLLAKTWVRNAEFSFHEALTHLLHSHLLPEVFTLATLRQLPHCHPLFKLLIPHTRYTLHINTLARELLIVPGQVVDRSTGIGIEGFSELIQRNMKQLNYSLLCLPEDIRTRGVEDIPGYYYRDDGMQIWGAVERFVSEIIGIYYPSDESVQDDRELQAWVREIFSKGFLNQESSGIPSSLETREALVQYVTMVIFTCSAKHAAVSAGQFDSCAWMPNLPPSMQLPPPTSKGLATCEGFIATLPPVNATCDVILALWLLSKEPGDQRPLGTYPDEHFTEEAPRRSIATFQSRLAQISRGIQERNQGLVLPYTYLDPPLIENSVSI
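Enzyme 50 nM, AA 45 uM, 25 mM Hepes pH 7.5 + 0.01% Triton X-100; cpd preinc 15 min RT, rxn 90 min RT; stop/detect with 200 uM XO + 300 uM Fe(II) in 50 mM H2SO4, 30 min; A573/A405.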
Starred values were filed as active, the others as inactive; ! = a repeat was not active; [ ] = remark or other dose. An excerpt weighted towards active compounds, which were near 3% of everything screened. Unless noted, calls come from the whole dose curve; as a rule, active = well fitted curve in the direction sought with a large enough effect; inconclusive = small, poorly fitted or top-dose-only effect, or another doubt; inactive = no such curve, though single readings can be large; an effect the other way counts as inactive or inconclusive. Unless noted, % is set by controls: 0 for no effect and ±100 for the full control effect.

Screening COc1ccc(NC(=O)NCCN2C(=O)C3C4C=CC(C4)C3C2=O)cc1 (configuration not stated) returned PNC assembly inh -82*, ALOX12 inhib -6% and IMPase inh -4.
For Cc1cc(C)nc(NS(=O)(=O)c2ccc(NC(=O)c3ccc(N4C(=O)CCC4=O)cc3)cc2)n1 the results were PNC assembly inh -102* and ALOX12 inhib 2%.
Screening O=C(Nc1nccs1)C12CC3CC(C1)CC(C(=O)Nc1nccs1)(C3)C2 returned PNC assembly inh -88*, ALOX12 inhib -15%, IMPase inh 9 and 15-hLO-2 inh 60%.
Screening Cc1ccc2c(c1)C=CC(C#N)N2C(=O)c1ccccc1 (configuration not stated) returned PNC assembly inh -88* and ALOX12 inhib 1%.
Nc1nc(SCC(=O)Nc2ccccc2Sc2ccccc2)n[nH]1 was read as PNC assembly inh -111*, ALOX12 inhib 0%, IMPase inh -10 and 15-hLO-2 inh 8%.
For CC/C=C\C/C=C\C/C=C\CCCCCCCC(=O)O the results were ALOX12 inhib -5%[0.00818 µM], IMPase inh -1 and 15-hLO-2 inh 14µM*!.
For NC(=S)NNC(=O)Nc1ccc(Cl)c(Cl)c1 the results were PNC assembly inh 27 and ALOX12 inhib -8%.
Screening Cc1ccsc1C(=O)Nc1ccc(F)c([N+](=O)[O-])c1 returned PNC assembly inh -81* and ALOX12 inhib 0%.
Cc1ccc(OCc2nnc(SCC(=O)N3CCOCC3)n2C)cc1 was read as PNC assembly inh -107*, ALOX12 inhib 1%, IMPase inh 9 and 15-hLO-2 inh -2%.
COc1ccc(N2C(N)=C(C#N)C(c3ccsc3)C3=C2CCCC3=O)c(OC)c1 (configuration not stated) was read as PNC assembly inh -109* and ALOX12 inhib -9%.
`CCCNS(=O)(=O)c1ccc(OCC(=O)OC)cc1` gave PNC assembly inh -27, ALOX12 inhib 1%, IMPase inh 0 and 15-hLO-2 inh 9%.
CCN1CCN(C(=O)Nc2cccc(C(F)(F)F)c2)CC1 was read as PNC assembly inh -123*, ALOX12 inhib 1%, IMPase inh 13 and 15-hLO-2 inh 8%.
For CC1=[N+]([O-])C(C)(C)C(c2ccc(Br)cc2)=[N+]1[O-] the results were PNC assembly inh inconclusive and ALOX12 inhib -5%.
For CCOC(=O)Cc1csc(NC(=O)c2sc3nc4ccc(CC)cc4cc3c2N)n1 the results were PNC assembly inh inconclusive, ALOX12 inhib 10µM*, IMPase inh -25 and 15-hLO-2 inh -28%.
For COc1ccc(C2OC34CCCCC3C(C#N)(C#N)C2(C#N)C(=N)O4)cc1 (configuration not stated) the results were PNC assembly inh 4, ALOX12 inhib -17%, IMPase inh 2 and 15-hLO-2 inh -14%.
`COc1ccc(NC(=S)NN(C)C(=S)Nc2ccc(OC)cc2)cc1` gave PNC assembly inh -114* and ALOX12 inhib -3%.
For CCN(CC)c1ccc(C2CC(=O)Nc3cc(OC)c(OC)cc32)cc1 (configuration not stated) the results were PNC assembly inh 28, ALOX12 inhib -5%, IMPase inh 9 and 15-hLO-2 inh -8%.
Cc1ccc(S(=O)(=O)NC(C(=O)OCC(=O)NC(=O)c2cccn2C)C(C)C)cc1 (configuration not stated) was read as PNC assembly inh 39, ALOX12 inhib -6%, IMPase inh -6 and 15-hLO-2 inh -6%.
`CS(=O)(=O)Nc1cccc(-c2ccc3ncnc(Nc4ccc(F)cc4)c3c2)c1` gave ALOX12 inhib -7% and 15-hLO-2 inh 35%.
`O=C1CC(N2CCCCC2)C(=O)N1c1ccccc1` (configuration not stated) gave PNC assembly inh -100*, ALOX12 inhib -2% and IMPase inh 8.
Screening COCCOC(=O)C1=C(C)N(c2ccccc2)C(=O)NC1c1cccc([N+](=O)[O-])c1 (configuration not stated) returned PNC assembly inh -10, ALOX12 inhib 1% and IMPase inh 4.
`O=C1C2CCCN2C(c2ccccc2)N1c1ccc(F)cc1` (configuration not stated) gave PNC assembly inh 44, ALOX12 inhib 7%, IMPase inh 3 and 15-hLO-2 inh 1%.
For CC(C)(C)c1cc[n+](-c2nc([O-])sc2C=O)cc1 the results were PNC assembly inh -113* and ALOX12 inhib -2%.
Screening CN(C)C(=O)COC(=O)c1ccccc1Nc1ccc(SC(F)F)cc1 returned PNC assembly inh -105*, ALOX12 inhib -12% and IMPase inh -1.
Screening N#CCC(=O)Nc1ncn(Cc2ccccc2Cl)n1 returned PNC assembly inh -81*, ALOX12 inhib -2%, IMPase inh 11 and 15-hLO-2 inh -2%.
O=C(O)CCCC[C@H]1CCSS1 was read as ALOX12 inhib -6%, IMPase inh -2 and 15-hLO-2 inh 5%.
`c1ccc(OCCN2C3=NCCN3c3ccccc32)cc1` gave PNC assembly inh -90*, ALOX12 inhib 1%, IMPase inh 17 and 15-hLO-2 inh 12%.
Screening O=C(NC1CC2CCCC(C1)N2CC(=O)N1CCCc2ccccc21)C1CCCCC1 (configuration not stated) returned PNC assembly inh 46, ALOX12 inhib 5% and IMPase inh 7.
`O=[N+]([O-])c1ccccc1-c1ccc(/C=N/n2cnnc2)o1` gave PNC assembly inh 47, ALOX12 inhib -1%, IMPase inh -3 and 15-hLO-2 inh 0%.
Screening Cc1ccc(S(=O)(=O)N2CCOCC2)cc1NC(=O)CN1CCN(c2ccc(O)cc2)CC1 returned PNC assembly inh 41 and ALOX12 inhib -5%.
For Cc1cc(C)c(S(=O)(=O)N(CC(=O)O)C2CCCCC2)c(C)c1 the results were PNC assembly inh -97*, ALOX12 inhib -5%, IMPase inh 6 and 15-hLO-2 inh -9%.
`Cc1cc(C)n(-c2nc3ccccc3nc2Nc2cccc(C)c2C)n1` gave IMPase inh 10.
For Cc1cc(Cl)c(S(=O)(=O)NC2CCCCC2)cc1OCC(=O)Nc1nncs1 the results were PNC assembly inh -119*, ALOX12 inhib -6% and IMPase inh 27.
Screening COc1ccc(CN2CC(C(=O)NCCc3ccc(C)cc3)CC2=O)cc1 (configuration not stated) returned PNC assembly inh -9, ALOX12 inhib -6%, IMPase inh 1 and 15-hLO-2 inh 0%.
Screening CCCCOC(=O)Nc1cc(C(=O)OC)ccc1C(=O)OC returned PNC assembly inh inconclusive, ALOX12 inhib -14%, IMPase inh 4 and 15-hLO-2 inh 6%.
CCOCCCNC(=O)C(c1ccccc1)N(Cc1ccc2c(c1)OCO2)C(=O)CNC(C)=O (configuration not stated) was read as PNC assembly inh -13, ALOX12 inhib 3%, IMPase inh 0 and 15-hLO-2 inh 8%.
CCN(CC)c1ccc2cc(-c3nnc(-c4cccc(Cl)c4)o3)c(=O)oc2c1 was read as IMPase inh 0.
